# Assay results from PubChem BioAssay (NCI).
# This is part of a sample that, as a whole, favours compounds with a hit. Of some 79,000 tested, about 15% had one in any assay. Values without a mark were called inactive. Calls of active or inactive are those of the source. No stated cut-off is given here; in the data, active means growth inhibition above about 70%; inactive means the rest.
# Legend:
# [1] = NCI Yeast Anticancer Drug Screen. Data for the mec2-1 strain (AID 157); details: S. cerevisiae mec2-1 strain, hits give high values
# Summary of the method: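 Test agents were screened against the mec2-1 yeast strain, with defined DNA repair or cell cycle alteration. Growth was scored as inhibition against vehicle-only controls.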
# [2] = NCI Yeast Anticancer Drug Screen. Data for the rad14 strain (AID 159);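 further: 0% = growth of vehicle-treated control cultures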; details: S. cerevisiae rad14 strain growth inhibition, hits give high values
# Summary of the method: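 Compound-treated yeast with a defined DNA-repair lesion; growth inhibition normalised to vehicle-treated cultures.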
# [3] = NCI Yeast Anticancer Drug Screen. Data for the sgs1 mgt1 strain (AID 161);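 further: 0% = growth of cultures given vehicle only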; details: S. cerevisiae sgs1 mgt1 strain, hits give high values
# Summary of the method: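 Inhibition of yeast growth, normalised to vehicle-treated controls, is reported for a strain bearing genetic alterations in DNA damage repair.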
# [4] = NCI Yeast Anticancer Drug Screen. Data for the CLN2oe strain (AID 163);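 further: 0% = growth of vehicle-only control cultures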; details: S. cerevisiae CLN2oe strain, hits give high values
# Summary of the method: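 Here, growth inhibition in a cell-cycle-altered yeast strain after compound exposure was quantified against vehicle control growth.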
# [5] = NCI Yeast Anticancer Drug Screen. Data for the cln2 rad14 strain (AID 165);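 further: 0% = growth equal to vehicle treated cultures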; details: S. cerevisiae cln2 rad14 strain, hits give high values
# Summary of the method: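 Growth of compound-exposed yeast (cln2 rad14 genotype) measured and expressed as inhibition relative to vehicle.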
# [6] = NCI Yeast Anticancer Drug Screen. Data for the bub3 strain (AID 167); details: S. cerevisiae bub3 mutant strain, hits give high values
# Summary of the method: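 Growth of a checkpoint-deficient yeast mutant is measured after compound exposure. Values represent inhibition relative to vehicle.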
# [7] = NCI Yeast Anticancer Drug Screen. Data for the wt2 strain (AID 169);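 further: 0% = growth of vehicle-treated yeast cultures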; details: S. cerevisiae wt2 strain growth inhibition, hits give high values
# Summary of the method: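 Genetically defined yeast strains from a DNA-repair/cell-cycle panel were used. Compound-exposed yeast growth was measured, and the inhibition was calculated relative to vehicle treatment.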
# [8] = NCI Yeast Anticancer Drug Screen. Data for the mlh1 strain (AID 171);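 further: 0% = growth of vehicle-treated control cultures of the same strain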; details: S. cerevisiae mlh1 strain growth inhibition, hits give high values
# Summary of the method: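 Here the genetically defined yeast mutant is grown with each compound, and the extent to which its growth falls below that of vehicle-exposed cells is reported.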
# [9] = NCI Yeast Anticancer Drug Screen. Data for the sgs1 strain (AID 173);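 further: 0% = growth of vehicle-only control cultures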; details: S. cerevisiae sgs1 mutant, hits give high values
# Summary of the method: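 Relative growth inhibition, referenced to vehicle, was determined in a yeast strain with a defined alteration affecting DNA damage repair or cell cycle control after compound exposure.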
# [10] = NCI Yeast Anticancer Drug Screen. Data for the mlh1 rad18 strain (AID 175); details: S. cerevisiae mlh1 rad18 strain growth inhibition, hits give high values
# Summary of the method: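 In this whole-cell yeast screen, a strain with altered DNA damage repair is challenged with compound, and its growth is measured against matched vehicle-treated controls.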
# [11] = NCI Yeast Anticancer Drug Screen. Data for the rad18 strain (AID 177); details: S. cerevisiae rad18 mutant growth inhibition, hits give high values
# Summary of the method: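 Screen uses a yeast strain with a defined lesion in DNA damage repair; compound effect is read as loss of growth compared to untreated vehicle cultures.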
# [12] = NCI Yeast Anticancer Drug Screen. Data for the rad52 strain (AID 147);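 further: 0% = growth of vehicle-treated control cultures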; details: S. cerevisiae rad52 mutant growth inhibition, hits give high values
# Summary of the method: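 Measured: yeast growth inhibition. System: strain with a defined DNA damage repair alteration. Reference: vehicle-treated control cultures.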
# [13] = NCI Yeast Anticancer Drug Screen. Data for the wt1 strain (AID 149);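 further: 0% = growth of vehicle-treated wt1 cultures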; details: S. cerevisiae wt1 strain (SPY 50644) growth inhibition, hits give high values
# Summary of the method: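 Readout: yeast growth inhibition, normalised to vehicle controls, in the wt1 strain exposed to test compounds.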
# [14] = NCI Yeast Anticancer Drug Screen. Data for the rad50EPP+ strain (AID 151);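 further: 0% = growth of vehicle-treated control cultures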; details: S. cerevisiae rad50 mutant strain, hits give high values
# Summary of the method: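 One strain with a rad50 alteration (rad50EPP+) was compound-treated, its growth then compared to that of vehicle controls.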
# [15] = NCI Yeast Anticancer Drug Screen. Data for the mgt1 strain (AID 153); details: S. cerevisiae mgt1 mutant growth inhibition, hits give high values
# Summary of the method: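 After exposure of the mgt1 yeast mutant to compound, growth was measured and reported as inhibition compared with vehicle controls.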
# [16] = NCI Yeast Anticancer Drug Screen. Data for the rad50 strain (AID 155);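 further: 0% = growth of vehicle-only cultures of the same strain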; details: S. cerevisiae rad50 strain growth inhibition, hits give high values
# Summary of the method: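 Compounds were tested on a yeast strain with an engineered DNA damage repair alteration; the reported value is growth inhibition normalised to vehicle treatment.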
# [17] = at 5.0 µM (retest, dose inferred, filed as 0.5)
# [18] = at 50.0 µM (retest, dose inferred, filed as 5.0)
smiles,measurement,setting,value
NNC(=S)Nc1cccc2ccccc12,growth inhibition,[1]; [17],60%
same,growth inhibition,[1]; at 11.0 µM,-20%
same,growth inhibition,[1]; at 33.0 µM,-9%
same,growth inhibition,[1]; [18],78% (active)
same,growth inhibition,[1]; at 50.0 µM,23.8%
same,growth inhibition,[1]; at 100.0 µM,12%
same,growth inhibition,[2]; at 1.2 µM,-14%
same,growth inhibition,[2]; at 3.7 µM,-33%
same,growth inhibition,[2]; at 11.0 µM,-50%
same,growth inhibition,[2]; at 33.0 µM,-32%
same,growth inhibition,[2]; at 100.0 µM,28%
same,growth inhibition,[3]; [17],-11%
same,growth inhibition,[3]; [18],54%
same,growth inhibition,[4]; at 1.2 µM,5%
same,growth inhibition,[4]; at 3.7 µM,-3%
same,growth inhibition,[4]; at 11.0 µM,2%
same,growth inhibition,[4]; at 33.0 µM,3%
same,growth inhibition,[4]; at 100.0 µM,27%
same,growth inhibition,[5]; [17],31%
same,growth inhibition,[5]; [18],67%
same,growth inhibition,[6]; at 1.2 µM,-6%
same,growth inhibition,[6]; at 3.7 µM,-9%
same,growth inhibition,[6]; [17],36%
same,growth inhibition,[6]; at 11.0 µM,-15%
same,growth inhibition,[6]; at 33.0 µM,13%
same,growth inhibition,[6]; [18],59%
same,growth inhibition,[6]; at 100.0 µM,55%
same,growth inhibition,[7]; at 1.2 µM,-40%
same,growth inhibition,[7]; at 3.7 µM,-36%
same,growth inhibition,[7]; at 11.0 µM,-33%
same,growth inhibition,[7]; at 33.0 µM,-16%
same,growth inhibition,[7]; at 100.0 µM,17%
same,growth inhibition,[8]; at 1.2 µM,-37%
same,growth inhibition,[8]; at 3.7 µM,-38%
same,growth inhibition,[8]; at 11.0 µM,-29%
same,growth inhibition,[8]; at 33.0 µM,-13%
same,growth inhibition,[8]; at 100.0 µM,48%
same,growth inhibition,[9]; at 1.2 µM,-14%
same,growth inhibition,[9]; at 3.7 µM,-33%
same,growth inhibition,[9]; at 11.0 µM,-19%
same,growth inhibition,[9]; at 33.0 µM,-8%
same,growth inhibition,[9]; at 100.0 µM,37%
same,growth inhibition,[10]; [17],40%
same,growth inhibition,[10]; [18],62%
same,growth inhibition,[10]; at 50.0 µM,49.2%
same,growth inhibition,[11]; at 1.2 µM,-32%
same,growth inhibition,[11]; at 3.7 µM,-39%
same,growth inhibition,[11]; at 11.0 µM,-21%
same,growth inhibition,[11]; at 33.0 µM,2%
same,growth inhibition,[11]; at 100.0 µM,18%
c1ccc2c(c1)Cn1c-2nc2ccccc21,growth inhibition,[12]; at 1.2 µM,1%
same,growth inhibition,[12]; at 3.7 µM,1%
same,growth inhibition,[12]; at 11.0 µM,8%
same,growth inhibition,[12]; at 33.0 µM,78% (active)
same,growth inhibition,[12]; at 100.0 µM,97% (active)
same,growth inhibition,[13]; at 1.2 µM,-27%
same,growth inhibition,[13]; at 3.7 µM,-21%
same,growth inhibition,[13]; at 11.0 µM,-28%
same,growth inhibition,[13]; at 33.0 µM,5%
same,growth inhibition,[13]; at 100.0 µM,94% (active)
same,growth inhibition,[14]; at 1.2 µM,2%
same,growth inhibition,[14]; at 3.7 µM,-4%
same,growth inhibition,[14]; at 11.0 µM,8%
same,growth inhibition,[14]; at 33.0 µM,62%
same,growth inhibition,[14]; at 100.0 µM,95% (active)
same,growth inhibition,[15]; at 1.2 µM,15%
same,growth inhibition,[15]; at 3.7 µM,3%
same,growth inhibition,[15]; at 11.0 µM,30%
same,growth inhibition,[15]; at 33.0 µM,74% (active)
same,growth inhibition,[15]; at 100.0 µM,98% (active)
same,growth inhibition,[16]; at 1.2 µM,-9%
same,growth inhibition,[16]; at 3.7 µM,1%
same,growth inhibition,[16]; [17],49%
same,growth inhibition,[16]; at 11.0 µM,24%
same,growth inhibition,[16]; at 33.0 µM,75% (active)
same,growth inhibition,[16]; [18],74% (active)
same,growth inhibition,[16]; at 50.0 µM,84.3% (active)
same,growth inhibition,[16]; at 100.0 µM,96% (active)
same,growth inhibition,[1]; at 1.2 µM,9%
same,growth inhibition,[1]; at 3.7 µM,7%
same,growth inhibition,[1]; [17],73% (active)
same,growth inhibition,[1]; at 11.0 µM,13%
same,growth inhibition,[1]; at 33.0 µM,53%
same,growth inhibition,[1]; [18],85% (active)
same,growth inhibition,[1]; at 50.0 µM,69.5%
same,growth inhibition,[1]; at 100.0 µM,98% (active)
same,growth inhibition,[2]; at 1.2 µM,-19%
same,growth inhibition,[2]; at 3.7 µM,-17%
same,growth inhibition,[2]; at 11.0 µM,-12%
same,growth inhibition,[2]; at 33.0 µM,33%
same,growth inhibition,[2]; at 100.0 µM,97% (active)
same,growth inhibition,[3]; [17],-27%
same,growth inhibition,[3]; [18],84% (active)
same,growth inhibition,[4]; at 1.2 µM,-18%
same,growth inhibition,[4]; at 3.7 µM,0%
same,growth inhibition,[4]; at 11.0 µM,-23%
same,growth inhibition,[4]; at 33.0 µM,18%
same,growth inhibition,[4]; at 100.0 µM,96% (active)
same,growth inhibition,[5]; [17],54%
same,growth inhibition,[5]; [18],87% (active)
same,growth inhibition,[6]; at 1.2 µM,-11%
same,growth inhibition,[6]; at 3.7 µM,-5%
same,growth inhibition,[6]; [17],27%
same,growth inhibition,[6]; at 11.0 µM,3%
same,growth inhibition,[6]; at 33.0 µM,68%
same,growth inhibition,[6]; [18],86% (active)
same,growth inhibition,[6]; at 100.0 µM,97% (active)
same,growth inhibition,[7]; at 1.2 µM,-24%
same,growth inhibition,[7]; at 3.7 µM,-5%
same,growth inhibition,[7]; at 11.0 µM,-4%
same,growth inhibition,[7]; at 33.0 µM,34%
same,growth inhibition,[7]; at 100.0 µM,94% (active)
same,growth inhibition,[8]; at 1.2 µM,-31%
same,growth inhibition,[8]; at 3.7 µM,-8%
same,growth inhibition,[8]; at 11.0 µM,2%
same,growth inhibition,[8]; at 33.0 µM,36%
same,growth inhibition,[8]; at 100.0 µM,96% (active)
same,growth inhibition,[10]; [17],50%
same,growth inhibition,[10]; [18],78% (active)
same,growth inhibition,[10]; at 50.0 µM,83.4% (active)
same,growth inhibition,[11]; at 1.2 µM,-7%
same,growth inhibition,[11]; at 3.7 µM,-4%
same,growth inhibition,[11]; at 11.0 µM,-1%
same,growth inhibition,[11]; at 33.0 µM,25%
same,growth inhibition,[11]; at 100.0 µM,95% (active)
